# Results reported in PubChem BioAssay (NCI).
# Compounds without any hit were thinned out: in the full panel of roughly 79,000, 15% have a hit. Values without a mark were called inactive. The source made the active and inactive calls. Rule as the data show it: active = growth inhibition above about 70%; inactive = the rest.
# Legend:
# [1] = NCI Yeast Anticancer Drug Screen. Data for the rad50 strain (AID 155);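 also: 0% = growth of vehicle-only cultures of the same strain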; settings: S. cerevisiae rad50 strain growth inhibition; at 50.0 µM; active compounds read high
# Summary of the method: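 Genetically altered yeast (DNA repair pathway); compound treatment; growth inhibition vs vehicle ctrl.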
# [2] = NCI Yeast Anticancer Drug Screen. Data for the mec2-1 strain (AID 157); settings: S. cerevisiae mec2-1 strain, at 50.0 µM, active compounds read high
# Summary of the method: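 Each compound was tested on mec2-1 yeast, a strain altered in DNA damage repair or cell cycle control. Growth inhibition is reported relative to vehicle.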
# [3] = NCI Yeast Anticancer Drug Screen. Data for the sgs1 mgt1 strain (AID 161);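 also: 0% = growth of cultures given vehicle only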; settings: S. cerevisiae sgs1 mgt1 strain, at 50.0 µM, active compounds read high
# Summary of the method: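 Genetically altered yeast, compound exposure, growth inhibition relative to vehicle.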
# [4] = NCI Yeast Anticancer Drug Screen. Data for the cln2 rad14 strain (AID 165);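 also: 0% = growth equal to vehicle treated cultures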; settings: S. cerevisiae cln2 rad14 strain, at 50.0 µM, active compounds read high
# Summary of the method: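 Test compounds were added to cln2 rad14 yeast cultures; inhibition of growth was then determined by comparison with vehicle treatment.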
# [5] = NCI Yeast Anticancer Drug Screen. Data for the bub3 strain (AID 167); settings: S. cerevisiae bub3 mutant strain, at 50.0 µM, active compounds read high
# Summary of the method: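 Yeast carrying a defined mutation is treated with each compound, and growth is compared with that of vehicle-exposed cells to give inhibition.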
# [6] = NCI Yeast Anticancer Drug Screen. Data for the mlh1 rad18 strain (AID 175); settings: S. cerevisiae mlh1 rad18 strain growth inhibition; at 50.0 µM; active compounds read high
# Summary of the method: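 Inhibition values reflect reduced growth of mutant yeast versus vehicle-treated controls following compound exposure; the mutations affect DNA damage repair.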
SMILES,growth inhibition [1],growth inhibition [2],growth inhibition [3],growth inhibition [4],growth inhibition [5],growth inhibition [6]
CC(NC(=O)c1c(O)[nH]c(=S)[nH]c1=O)c1ccc([N+](=O)[O-])cc1 (configuration not stated),17.9%,13.8%,35.8%,19.4%,12.1%,14.6%
O=C(OC12CCN(CC1)CC2)c1ccccc1,-7.55%,8.6%,4.25%,-50.2%,8.15%,0.5%
FC(F)(F)c1cccc(NC2=NCCS2)c1,-22.2%,-46.1%,0%,-5.6%,17.9%,-42.8%
C1CC[N-]CC1.CN(C)P(=O)(N(C)C)N(C)C.OO.OO.[O]=[Mo],11.3%,-16%,15.6%,17.4%,11.9%,15.7%
COC(=O)C1=COC(C)[C@H]2CN3CCc4c([nH]c5cc(OC)ccc45)C3CC12 (some centres not stated),-0.6%,-9.95%,-7.65%,0.9%,-12.8%,-9.1%
CCC1CC[Si](C)(C)CC12C(=O)NC(=O)NC2=O (configuration not stated),0.85%,-2.25%,11.5%,1.65%,12.9%,-0.55%
O=P(Oc1ccccc1)(Oc1ccccc1)Oc1c(Cl)c(Cl)c(O)c(Cl)c1Cl,23.6%,10%,38.9%,19.1%,-16.4%,2.35%
[C-]#[O+].[C-]#[O+].[C-]#[O+].[C-]#[O+].[Cr].c1ccc(P(CCP(CCP(c2ccccc2)c2ccccc2)c2ccccc2)CCP(c2ccccc2)c2ccccc2)cc1 (configuration not stated),20.7%,23.2%,29.2%,16.8%,21.4%,31.6%
COc1cc(N=Nc2ccc([N+](=O)[O-])cc2)c([OH+]C)cc1[N+]#N.COc1cc(N=Nc2ccc([N+](=O)[O-])cc2)c([OH+]C)cc1[N+]#N.[Cl][Zn][Cl],7%,-1.05%,-2.1%,-3.15%,17.9%,12.6%
CCCCCCP(=O)(CCCCCC)CCCCCC (tested in a mixture with another compound),77.3% (active),83.6% (active),87.5% (active),78.6% (active),62%,84.2% (active)
COc1cc2c(cc1OC)-c1c3c(cc4c1[C@H](C2)N(C)CC4)OCO3,-5%,-7.7%,-19.8%,6.75%,-14.2%,-25.5%
C/C=C(\C)C1(CC)C(=O)NC(=O)N(C)C1=O (configuration not stated),1.65%,1.7%,3.3%,-0.6%,-1.05%,-5.95%
C=CCOC(=O)C(Br)CC (configuration not stated),7.65%,-3.2%,-3.7%,-6.25%,11.9%,-14.5%
CCOP(=O)(OCC)/C(C#N)=C/c1ccccc1,19.2%,-23.1%,-8.95%,-33.8%,-11.3%,19.6%
CCOC(=O)NP(=O)(Nc1ccc(C)cc1)Nc1ccc(C)cc1,6.2%,-12%,-0.3%,6.75%,-9.55%,-1.45%
Cn1c2c(c3ccccc31)CCN1OCC=C[C@@H](C(=O)O)[C@@H]21,-8.3%,3.15%,-6.3%,5.55%,42.3%,-8.85%
CC(C)CC(NC(=O)CF)C(=O)O (configuration not stated),3.45%,0.05%,-4.7%,1.4%,4.05%,-3.05%
O=C(CC(=O)C(F)(F)F)c1cccs1,-6.15%,-11.6%,1.1%,12.3%,–,-13.1%
CC1(c2ccccc2)CC12C(=O)NC(=O)NC2=O (configuration not stated),-69.1%,-22.6%,-18.9%,-8.75%,–,-20.9%
CC(=O)CC(C)=O.CC(=O)CC(C)=O.CC(=O)CC(C)=O.CC(=O)CC(C)=O.[Zr],7.2%,28.6%,10.4%,29.6%,–,30.1%
CCOP(=O)(OCC)SC=C(Cl)Cl,-12.9%,5.5%,2.1%,-10.6%,–,6.15%

SMILES,growth inhibition [1],growth inhibition [2],growth inhibition [3],growth inhibition [4],growth inhibition [5],growth inhibition [6]
O=P(O)(O)c1ccccc1,-10.4%,-3.85%,8.85%,-18.9%,–,4.65%
N.N.N.N.O=C([O-])C(Cl)Cl.O=C([O-])C(Cl)Cl.[Co+3].[O-][Cl+3]([O-])([O-])[O-],-10.1%,-13.2%,-23.1%,-15.2%,–,-13.6%
COc1ccc2nc3ccccc3c(NCCCN(C)CCCl)c2c1,67.8%,56.5%,57.8%,50.5%,–,66.2%
COC(=O)/C=C/[C@H]1[C@H](C)N1S(=O)(=O)c1ccc(C)cc1 (some centres not stated),8.75%,20.1%,14.8%,4.4%,–,-7.25%
CCCCCCCCCCCCCCCC[As](CCCCCCCCCCCCCCCC)SC1OC(COC(C)=O)C(OC(C)=O)C(OC(C)=O)C1OC(C)=O (configuration not stated),6.55%,3.55%,19.9%,-4.7%,–,3.55%
Cc1cccc(NC(N)=S)c1,11.6%,1.55%,5.65%,-4.35%,–,8.35%
CC1CC(C)(C)[N+](C)(CCC(C(N)=O)(c2ccccc2)c2ccccc2)C1 (configuration not stated),-8.2%,-5.15%,-7.8%,12.3%,–,3.05%
O=C([CH-]C(=O)c1ccccc1)c1ccccc1.[CH2-]C.[CH2-]C.[Tl+3],52.3%,35.6%,37.2%,–,60.1%,55.1%
NC(=O)Oc1ccccc1,-4.5%,-26.4%,5.4%,12.1%,–,-3.6%
CC(=O)OC[C@]12CCC(C)=C[C@H]1O[C@@H]1[C@H](O)[C@@H](OC(C)=O)[C@@]2(C)[C@@]12CO2,-9.2%,-26.6%,14.9%,-3.45%,–,-6.7%
OC1(c2ccccc2)C2CCN(CC2)C1CN1CCOCC1 (configuration not stated),-23.6%,-30.7%,-20.6%,4.05%,–,7.95%
CCC1(N)C(=O)OCc2c1cc1n(c2=O)Cc2cc3ccccc3nc2-1 (configuration not stated),4.8%,-17.5%,-39.6%,-7.75%,–,-12.3%
N#CNC(N)=S,-13.8%,-10.3%,-10.3%,-8.7%,–,-8.35%
CNCCc1ccc(O)c2ccc3ccc(OC)c(O)c3c12,2.5%,-7.25%,-14.2%,5.25%,–,4.05%
O=C(CC(=O)c1ccccc1)c1ccccc1.[Tl],96.2% (active),91.5% (active),97.5% (active),–,88.7% (active),98.1% (active)
CC1(C)N=C(N)N=C(N)N1c1ccc(OCCCOc2ccc(S(=O)(=O)F)cc2)cc1,35.1%,72.8% (active),89.1% (active),-7.65%,–,84.5% (active)
C[C@@H]1C[C@@H](O)[C@]2(O)O[C@@H]3C[C@@]4(C=O)[C@@H](CC[C@@H]5[C@@H]4CC[C@]4(C)[C@@H](C6=CC(=O)OC6)CC[C@]54O)C[C@H]3O[C@@H]2O1,-7.25%,-16.6%,27.4%,-4.55%,–,-96.5%
C/C=C\C(C)=C/C(C)C(=O)CC(O)CC1CC(=O)NC(=O)C1 (configuration not stated),11.6%,-20.4%,-6.9%,11.8%,–,13.3%
CSC(SC)=C(C(=O)O)P(=O)(O)O,-32.4%,-3.05%,-8.2%,19.1%,–,-16.6%
FC1(F)[Se]C2C3CCC(C3)C2C1(F)F (configuration not stated),-30.9%,-11.6%,-3.6%,-16.1%,–,-40.7%
C1CCC(N([P-]P([P-]N(C2CCCCC2)C2CCCCC2)N(C2CCCCC2)C2CCCCC2)C2CCCCC2)CC1.[C-]#[O+].[C-]#[O+].[C-]#[O+].[C-]#[O+].[C-]#[O+].[C-]#[O+].[Fe].[Fe] (configuration not stated),-20.7%,-28.1%,-23.2%,-8.1%,–,-24.4%
